The record followed here is the supplement of paper PMC10849652.

About 8,800 targets were measured; listed, in parts, are those with a hit and a random draw of the rest. About 0.5% of all pairs of compound and target were hits. Values without a mark were called inactive.

Chain of UniProt Q9UL54 (Q9UL54 whole entry, looked up): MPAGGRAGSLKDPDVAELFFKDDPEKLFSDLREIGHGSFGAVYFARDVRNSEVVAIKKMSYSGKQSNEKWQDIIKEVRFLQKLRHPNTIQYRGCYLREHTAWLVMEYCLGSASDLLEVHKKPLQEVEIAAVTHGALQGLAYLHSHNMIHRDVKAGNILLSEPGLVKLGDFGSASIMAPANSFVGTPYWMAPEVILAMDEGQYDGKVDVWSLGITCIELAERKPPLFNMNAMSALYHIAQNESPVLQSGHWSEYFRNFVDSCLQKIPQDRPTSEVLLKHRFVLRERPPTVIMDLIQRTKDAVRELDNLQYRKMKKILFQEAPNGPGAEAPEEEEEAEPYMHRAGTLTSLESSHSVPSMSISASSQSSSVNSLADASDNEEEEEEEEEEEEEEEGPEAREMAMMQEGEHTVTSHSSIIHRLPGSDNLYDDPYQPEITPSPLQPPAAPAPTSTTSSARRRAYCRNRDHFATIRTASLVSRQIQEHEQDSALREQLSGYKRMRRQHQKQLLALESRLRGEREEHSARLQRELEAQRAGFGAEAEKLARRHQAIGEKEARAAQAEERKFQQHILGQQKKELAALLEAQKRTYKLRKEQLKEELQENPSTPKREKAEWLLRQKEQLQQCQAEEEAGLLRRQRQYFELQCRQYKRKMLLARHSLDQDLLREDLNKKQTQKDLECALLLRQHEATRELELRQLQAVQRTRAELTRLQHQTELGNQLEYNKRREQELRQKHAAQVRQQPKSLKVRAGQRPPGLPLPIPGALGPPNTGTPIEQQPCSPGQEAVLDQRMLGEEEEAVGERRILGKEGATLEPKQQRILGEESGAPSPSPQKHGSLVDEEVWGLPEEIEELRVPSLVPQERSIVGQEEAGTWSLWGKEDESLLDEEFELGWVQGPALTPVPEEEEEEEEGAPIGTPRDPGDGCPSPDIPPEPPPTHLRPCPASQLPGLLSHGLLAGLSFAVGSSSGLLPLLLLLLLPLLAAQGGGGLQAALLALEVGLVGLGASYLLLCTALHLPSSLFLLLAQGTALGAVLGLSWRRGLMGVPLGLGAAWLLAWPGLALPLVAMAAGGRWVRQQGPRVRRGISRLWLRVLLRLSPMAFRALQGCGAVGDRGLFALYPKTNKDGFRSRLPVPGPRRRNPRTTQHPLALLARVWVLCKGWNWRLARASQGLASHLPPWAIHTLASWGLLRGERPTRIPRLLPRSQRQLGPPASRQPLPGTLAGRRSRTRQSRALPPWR
Chain of UniProt Q9H2D1 (Q9H2D1 whole entry, looked up): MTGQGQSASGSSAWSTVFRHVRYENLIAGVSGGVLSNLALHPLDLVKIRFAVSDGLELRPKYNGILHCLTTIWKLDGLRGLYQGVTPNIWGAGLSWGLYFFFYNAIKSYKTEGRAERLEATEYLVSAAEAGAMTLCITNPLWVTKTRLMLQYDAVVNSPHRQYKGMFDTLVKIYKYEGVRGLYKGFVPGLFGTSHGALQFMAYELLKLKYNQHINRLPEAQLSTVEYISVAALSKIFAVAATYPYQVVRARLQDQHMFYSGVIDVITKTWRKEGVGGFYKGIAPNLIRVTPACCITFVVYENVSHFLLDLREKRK
Chain of UniProt Q8WVK7 (Q8WVK7 whole entry, looked up): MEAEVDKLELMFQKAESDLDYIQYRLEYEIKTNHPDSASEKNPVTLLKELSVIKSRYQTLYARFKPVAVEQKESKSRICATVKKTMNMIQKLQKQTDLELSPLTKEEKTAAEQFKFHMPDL
Chain of UniProt Q7L8J4 (Q7L8J4 whole entry, looked up): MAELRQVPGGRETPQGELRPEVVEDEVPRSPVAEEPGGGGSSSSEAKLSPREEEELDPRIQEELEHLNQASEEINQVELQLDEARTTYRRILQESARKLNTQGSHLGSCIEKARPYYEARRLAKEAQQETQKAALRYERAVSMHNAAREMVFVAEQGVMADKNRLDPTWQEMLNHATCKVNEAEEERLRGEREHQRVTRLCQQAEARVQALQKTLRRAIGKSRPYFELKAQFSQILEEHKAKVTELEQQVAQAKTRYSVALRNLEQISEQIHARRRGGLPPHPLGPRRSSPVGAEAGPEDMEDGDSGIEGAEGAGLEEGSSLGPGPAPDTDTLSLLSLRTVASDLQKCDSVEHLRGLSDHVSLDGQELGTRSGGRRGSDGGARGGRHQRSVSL
Chain of UniProt Q8TBC3 (Q8TBC3 whole entry, looked up): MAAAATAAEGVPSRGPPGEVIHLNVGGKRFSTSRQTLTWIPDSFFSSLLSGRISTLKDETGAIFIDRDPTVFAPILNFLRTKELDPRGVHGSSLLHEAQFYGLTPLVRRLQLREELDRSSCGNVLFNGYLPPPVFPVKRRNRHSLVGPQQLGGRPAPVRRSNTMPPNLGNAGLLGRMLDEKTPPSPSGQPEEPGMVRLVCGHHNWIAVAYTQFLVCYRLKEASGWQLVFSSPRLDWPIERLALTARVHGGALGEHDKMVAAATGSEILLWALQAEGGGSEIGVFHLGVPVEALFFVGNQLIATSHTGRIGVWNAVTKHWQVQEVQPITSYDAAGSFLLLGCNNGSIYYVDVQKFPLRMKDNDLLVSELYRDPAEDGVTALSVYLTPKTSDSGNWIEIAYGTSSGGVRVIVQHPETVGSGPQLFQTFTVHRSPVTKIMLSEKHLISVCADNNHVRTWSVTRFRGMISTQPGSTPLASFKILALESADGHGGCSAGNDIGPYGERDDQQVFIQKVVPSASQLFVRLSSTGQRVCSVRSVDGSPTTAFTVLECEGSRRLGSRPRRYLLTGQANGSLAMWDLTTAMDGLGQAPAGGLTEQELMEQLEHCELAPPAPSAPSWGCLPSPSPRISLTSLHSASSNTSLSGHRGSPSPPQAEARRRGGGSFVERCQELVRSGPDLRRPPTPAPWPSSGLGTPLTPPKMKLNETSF
Chain of UniProt P52630 (P52630 whole entry, looked up): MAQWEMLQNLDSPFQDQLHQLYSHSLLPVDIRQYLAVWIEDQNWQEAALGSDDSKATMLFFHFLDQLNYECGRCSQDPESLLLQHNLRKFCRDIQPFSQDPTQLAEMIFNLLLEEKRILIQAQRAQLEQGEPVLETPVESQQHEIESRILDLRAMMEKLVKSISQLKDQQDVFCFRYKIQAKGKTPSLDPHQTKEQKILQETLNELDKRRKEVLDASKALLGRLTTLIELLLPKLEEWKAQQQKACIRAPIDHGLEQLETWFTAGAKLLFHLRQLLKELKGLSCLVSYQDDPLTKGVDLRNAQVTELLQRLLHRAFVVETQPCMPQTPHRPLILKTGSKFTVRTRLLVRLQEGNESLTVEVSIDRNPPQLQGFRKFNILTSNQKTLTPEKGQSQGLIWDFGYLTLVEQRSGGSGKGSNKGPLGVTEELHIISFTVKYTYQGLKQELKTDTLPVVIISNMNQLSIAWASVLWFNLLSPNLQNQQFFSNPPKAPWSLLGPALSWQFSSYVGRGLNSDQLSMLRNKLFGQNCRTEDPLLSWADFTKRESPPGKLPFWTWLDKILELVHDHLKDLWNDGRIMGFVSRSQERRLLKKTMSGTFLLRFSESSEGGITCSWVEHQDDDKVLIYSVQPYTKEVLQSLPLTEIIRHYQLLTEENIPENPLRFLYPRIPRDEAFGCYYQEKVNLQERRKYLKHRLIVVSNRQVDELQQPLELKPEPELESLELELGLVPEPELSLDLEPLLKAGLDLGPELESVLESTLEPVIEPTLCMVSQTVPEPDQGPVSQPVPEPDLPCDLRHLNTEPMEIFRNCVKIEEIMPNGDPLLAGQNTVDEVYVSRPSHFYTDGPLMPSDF
Chain of UniProt Q6KCM7 (Q6KCM7 whole entry, looked up): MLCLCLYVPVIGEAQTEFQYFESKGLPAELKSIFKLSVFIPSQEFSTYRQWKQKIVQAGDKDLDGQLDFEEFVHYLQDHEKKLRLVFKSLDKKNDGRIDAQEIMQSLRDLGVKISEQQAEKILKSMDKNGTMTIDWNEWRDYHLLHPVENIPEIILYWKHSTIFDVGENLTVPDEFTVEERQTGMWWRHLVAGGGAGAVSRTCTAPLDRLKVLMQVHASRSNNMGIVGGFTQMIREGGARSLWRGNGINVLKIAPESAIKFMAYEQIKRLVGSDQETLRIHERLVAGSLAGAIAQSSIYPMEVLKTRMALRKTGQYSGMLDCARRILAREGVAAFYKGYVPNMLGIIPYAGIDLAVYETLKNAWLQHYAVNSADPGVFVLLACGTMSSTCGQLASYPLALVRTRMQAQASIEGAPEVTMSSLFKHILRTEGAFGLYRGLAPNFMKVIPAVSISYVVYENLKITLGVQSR
Chain of UniProt Q13188 (Q13188 whole entry, looked up): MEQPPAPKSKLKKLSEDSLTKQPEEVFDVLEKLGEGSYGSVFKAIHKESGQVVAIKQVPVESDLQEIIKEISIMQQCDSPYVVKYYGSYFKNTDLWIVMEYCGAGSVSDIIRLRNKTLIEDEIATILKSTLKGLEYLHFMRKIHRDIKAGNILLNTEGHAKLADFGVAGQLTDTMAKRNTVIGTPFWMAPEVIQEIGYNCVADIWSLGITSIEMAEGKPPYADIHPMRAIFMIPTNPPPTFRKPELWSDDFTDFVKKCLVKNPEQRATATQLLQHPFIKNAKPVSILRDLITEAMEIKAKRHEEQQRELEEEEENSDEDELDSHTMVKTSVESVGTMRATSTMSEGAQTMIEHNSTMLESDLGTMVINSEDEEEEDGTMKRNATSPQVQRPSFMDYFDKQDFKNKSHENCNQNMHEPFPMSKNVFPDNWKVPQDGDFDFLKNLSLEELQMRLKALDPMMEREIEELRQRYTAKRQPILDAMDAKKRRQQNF
Chain of UniProt Q8NHG7 (Q8NHG7 whole entry, looked up): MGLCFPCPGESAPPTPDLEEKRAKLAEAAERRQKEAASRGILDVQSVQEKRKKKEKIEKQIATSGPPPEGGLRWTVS
Chain of UniProt Q9NZ72 (Q9NZ72 whole entry, looked up): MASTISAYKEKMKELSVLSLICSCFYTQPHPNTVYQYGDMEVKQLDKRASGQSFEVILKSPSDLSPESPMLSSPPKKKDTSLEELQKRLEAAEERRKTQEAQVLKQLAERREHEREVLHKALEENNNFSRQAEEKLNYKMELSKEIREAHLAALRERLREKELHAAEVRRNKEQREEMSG
Chain of UniProt P62318 (P62318 whole entry, looked up): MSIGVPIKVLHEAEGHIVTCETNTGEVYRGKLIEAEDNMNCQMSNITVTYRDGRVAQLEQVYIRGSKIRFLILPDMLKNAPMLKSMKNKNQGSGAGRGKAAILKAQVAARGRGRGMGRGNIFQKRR

Compound in the first test: C1=CC=C(C=C1)[C@H](COC2=CC3=C(C=C2)NC(=O)N3)NC(=O)C4=CC=CN(C4=O)CC5=CC(=C(C=C5)F)F
Nature of the test: log2 fold change, soluble protein after heating vs DMSO (PISA); higher = thermal stabilisation; K562 lysate, 10 uM; active = over 0.2 and 3.5 SD of the protein, either way, in both replicates (recomputed). In outline: (§1)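 Following dounce homogenisation of K562 pellets in PBS pH 7.4 with 1 mM MgCl2, crude extract at 1 mg/mL protein was incubated for 30 min with 10 μM compound. Aliquots were then heated for 3 min over 48°C-58°C and pooled, NP-40 was added to 0.5% at 4°C, and soluble protein was recovered as the supernatant at 21,000xg for 90 min. Channel-sum-equalised TMTpro 16plex LC-MS/MS quantified this protein. Each value, from duplicates, is a log-two fold change in thermal stability relative to solvent controls.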
Turning to STK3 isoform 2 (UniProt Q13188), the log2 fold change is -0.031.

SMG1 (UniProt Q96Q15): the log2 fold change is -0.05.

In the case of SLC25A32 (UniProt Q9H2D1), the log2 fold change was 0.032.

Regarding SFN (UniProt P31947), the log2 fold change was 0.039.

Turning to SLC25A17 (UniProt O43808), the log2 fold change was -0.014.

As for SNX6, A0A0A0MRI2, the log2 fold change is 0.014.

As for SLC20A1 (UniProt Q8WUM9), the log2 fold change was 0.071.

Turning to SMC3 (UniProt Q9UQE7), the log2 fold change is -0.002.

As to SRP54 (UniProt P61011), the log2 fold change was 0.023.

On to TAF9 (UniProt Q16594), for which the log2 fold change was 0.04.

Regarding SVIP (UniProt Q8NHG7), the log2 fold change is 0.02.

For SYNE2 isoform 2 (UniProt Q8WXH0), the log2 fold change is -0.037.

With SMC4 (UniProt C9JJ64), the log2 fold change was -0.189.

For the target SQLE (UniProt Q14534), the log2 fold change was 0.044.

Take SLC25A25 isoform 3 (UniProt Q6KCM7): the log2 fold change is 0.064.

On to SMC1B isoform 3 (UniProt Q8NDV3), for which the log2 fold change is 0.009.

For TADA3 (UniProt O75528), the log2 fold change is 0.043.

Regarding SMYD3 (UniProt Q9H7B4), the log2 fold change was 0.028.

Take TAOK2 (UniProt Q9UL54): the log2 fold change is -0.033.

With SHKBP1 (UniProt Q8TBC3), the log2 fold change was 0.016.

As for STAT2 (UniProt P52630), the log2 fold change is -0.033.

Regarding SNCA (UniProt P37840), the log2 fold change is 0.211.

Consider SH3BP5L (UniProt Q7L8J4), for which the log2 fold change was 0.015.

For STAU1 (UniProt O95793), the log2 fold change was -0.023.

Consider SPAG1 (UniProt Q07617), for which the log2 fold change was -0.046.

For SNRPD2 (UniProt P62316), the log2 fold change was 0.039.

On to SKA2 (UniProt Q8WVK7), for which the log2 fold change was -0.013.

SNRPD3 (UniProt P62318): the log2 fold change was -0.02.

Regarding STK39 (UniProt Q9UEW8), the log2 fold change is 0.011.

On to STMN3 (UniProt Q9NZ72), for which the log2 fold change was 0.046.

Consider SMAD2 (UniProt Q15796), for which the log2 fold change was -0.006.

On to SP1 (UniProt P08047), for which the log2 fold change was 0.007.

Compound in the next test: CC1=C(SC2=C1C(=N[C@H](C3=NN=C(N32)C)CC(=O)N)C4=CC=C(C=C4)Cl)C
The test is described as above. In outline:
as §1
Regarding STK3 isoform 2 (UniProt Q13188), the log2 fold change was -0.042.

As for SMG1 (UniProt Q96Q15), the log2 fold change was -0.012.

Consider SLC25A32 (UniProt Q9H2D1), for which the log2 fold change was 0.014.

Regarding SFN (UniProt P31947), the log2 fold change is -0.033.

For the target SLC25A17 (UniProt O43808), the log2 fold change was 0.007.

As for SNX6, A0A0A0MRI2, the log2 fold change is 0.006.

As to SLC20A1 (UniProt Q8WUM9), the log2 fold change was -0.048.

In the case of SMC3 (UniProt Q9UQE7), the log2 fold change is 0.011.

Regarding SRP54 (UniProt P61011), the log2 fold change is 0.001.

In the case of TAF9 (UniProt Q16594), the log2 fold change is -0.004.

SVIP (UniProt Q8NHG7): the log2 fold change is -0.048.

As for SYNE2 isoform 2 (UniProt Q8WXH0), the log2 fold change was 0.044.

Consider SMC4 (UniProt C9JJ64), for which the log2 fold change was 0.179.

Take SQLE (UniProt Q14534): the log2 fold change was 0.054.

Regarding SLC25A25 isoform 3 (UniProt Q6KCM7), the log2 fold change was -0.027.

Regarding SMC1B isoform 3 (UniProt Q8NDV3), the log2 fold change was 0.076.

For TADA3 (UniProt O75528), the log2 fold change was 0.

For SMYD3 (UniProt Q9H7B4), the log2 fold change is 0.05.

Turning to TAOK2 (UniProt Q9UL54), the log2 fold change was 0.118.

For the target SHKBP1 (UniProt Q8TBC3), the log2 fold change was 0.02.

Take STAT2 (UniProt P52630): the log2 fold change was 0.005.

Regarding SNCA (UniProt P37840), the log2 fold change is 0.

SH3BP5L (UniProt Q7L8J4): the log2 fold change was 0.015.

As for STAU1 (UniProt O95793), the log2 fold change is -0.021.

SPAG1 (UniProt Q07617): the log2 fold change is -0.327.

Turning to SNRPD2 (UniProt P62316), the log2 fold change is -0.021.

For the target SKA2 (UniProt Q8WVK7), the log2 fold change was -0.038.

For SNRPD3 (UniProt P62318), the log2 fold change was -0.011.

Regarding STK39 (UniProt Q9UEW8), the log2 fold change was -0.056.

Regarding STMN3 (UniProt Q9NZ72), the log2 fold change is -0.053.

Take SMAD2 (UniProt Q15796): the log2 fold change is 0.024.

Turning to SP1 (UniProt P08047), the log2 fold change is 0.042.

Compound in another test: CC1=C2C(=CC=C1)N=C(N(C2=O)C3=CC=CC=C3C)CN4C=NC5=C(N=CN=C54)N
The description is as above. In outline:
as §1
With STK3 isoform 2 (UniProt Q13188), the log2 fold change is -0.108.

Consider SMG1 (UniProt Q96Q15), for which the log2 fold change is 0.018.

Take SLC25A32 (UniProt Q9H2D1): the log2 fold change was 0.016.

Turning to SFN (UniProt P31947), the log2 fold change was -0.023.

SLC25A17 (UniProt O43808): the log2 fold change was -0.024.

For SNX6, A0A0A0MRI2, the log2 fold change is 0.016.

Turning to SLC20A1 (UniProt Q8WUM9), the log2 fold change was 0.007.

In the case of SMC3 (UniProt Q9UQE7), the log2 fold change was -0.011.

Consider SRP54 (UniProt P61011), for which the log2 fold change was 0.03.

With TAF9 (UniProt Q16594), the log2 fold change was 0.05.

On to SVIP (UniProt Q8NHG7), for which the log2 fold change is -0.052.

On to SYNE2 isoform 2 (UniProt Q8WXH0), for which the log2 fold change is 0.02.

Turning to SQLE (UniProt Q14534), the log2 fold change is -0.099.

On to SLC25A25 isoform 3 (UniProt Q6KCM7), for which the log2 fold change is 0.013.

For SMC1B isoform 3 (UniProt Q8NDV3), the log2 fold change was 0.12.

Turning to TADA3 (UniProt O75528), the log2 fold change was 0.087.

Take SMYD3 (UniProt Q9H7B4): the log2 fold change was 0.035.

Turning to TAOK2 (UniProt Q9UL54), the log2 fold change was -0.001.

Regarding SHKBP1 (UniProt Q8TBC3), the log2 fold change is 0.077.

On to STAT2 (UniProt P52630), for which the log2 fold change was 0.043.

Turning to SNCA (UniProt P37840), the log2 fold change was -0.009.

As to SH3BP5L (UniProt Q7L8J4), the log2 fold change was 0.047.

For STAU1 (UniProt O95793), the log2 fold change is 0.012.

Consider SPAG1 (UniProt Q07617), for which the log2 fold change was 0.081.

As to SNRPD2 (UniProt P62316), the log2 fold change was 0.028.

In the case of SKA2 (UniProt Q8WVK7), the log2 fold change was 0.031.

For SNRPD3 (UniProt P62318), the log2 fold change is 0.022.

As to STK39 (UniProt Q9UEW8), the log2 fold change is 0.049.

For the target STMN3 (UniProt Q9NZ72), the log2 fold change was 0.065.

On to SMAD2 (UniProt Q15796), for which the log2 fold change was -0.104.

With SP1 (UniProt P08047), the log2 fold change is 0.001.
